In the supplement of paper PMC8975748:
Structures can show the parent of a compound that is named as a salt. ± gives the standard deviation of the averaged measurements.

Columns and labels:
[1] = tested on: Saccharomyces cerevisiae BY4741 SeMeCo community; experiment: mean cell size (pixel area) (pixels); higher = larger cells; conditions: 10 µM; 24 h; SM minimal medium
Procedure, shortened: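 Plates of 384 wells were acoustically predosed with drug at a final 10 µM in SM medium, and 70 µl of a Saccharomyces cerevisiae BY4741 preculture diluted from OD600 = 1.0 to OD600 = 0.3 was added for 24 h. The yeast formed a four-plasmid fluorescent community in which each plasmid complements one auxotrophy and carries a fluorescent marker. Fixed cells were imaged by automated confocal microscopy and analysed in Harmony for mean cell pixel area per well. Values are means of 3 replicates. Same SeMeCo high-content imaging drug screen: Selleck FDA-approved drugs at 10 µM, 24 h in SM medium, 384-well plates, 3 replicates.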

[2] = tested on: Saccharomyces cerevisiae BY4741 SeMeCo community; experiment: z-score of prototroph abundance vs DMSO median; higher = larger share of this subpopulation than in DMSO controls; conditions: 10 µM; 24 h; SM minimal medium; subpopulation (auxotrophy): Prototroph
Procedure, shortened: (§1)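 Automated confocal microscopy of paraformaldehyde-fixed cells was used to follow a Saccharomyces cerevisiae BY4741 community carrying four plasmids, each restoring one auxotrophy and encoding a distinct fluorescent protein. The community was pre-grown overnight to OD600 1.0, diluted to 0.3, and added at 70 µl to 384-well plates acoustically predosed with library drugs (10 µM final) for 24 h of growth in minimal SM medium. Single-auxotroph fluorescent strains set thresholds and autofluorescence correction, and each subpopulation's abundance was scored as a z-score against the vehicle-well median.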

[3] = tested on: Saccharomyces cerevisiae BY4741 SeMeCo community; experiment: z-score of subpopulation abundance vs DMSO median, subpopulation auxotrophic for M; higher = larger share of this subpopulation than in DMSO controls; conditions: 10 µM; 24 h; SM minimal medium; subpopulation (auxotrophy): M
Procedure, shortened: as §1

[4] = tested on: Saccharomyces cerevisiae BY4741 SeMeCo community; experiment: z-score of subpopulation abundance vs DMSO median, subpopulation auxotrophic for L; higher = larger share of this subpopulation than in DMSO controls; conditions: 10 µM; 24 h; SM minimal medium; subpopulation (auxotrophy): L
Procedure, shortened: as §1

[5] = tested on: Saccharomyces cerevisiae BY4741 SeMeCo community; experiment: z-score of subpopulation abundance vs DMSO median, subpopulation auxotrophic for U; higher = larger share of this subpopulation than in DMSO controls; conditions: 10 µM; 24 h; SM minimal medium; subpopulation (auxotrophy): U
Procedure, shortened: as §1

[6] = tested on: Saccharomyces cerevisiae BY4741 SeMeCo community; experiment: z-score of subpopulation abundance vs DMSO median, subpopulation auxotrophic for H; higher = larger share of this subpopulation than in DMSO controls; conditions: 10 µM; 24 h; SM minimal medium; subpopulation (auxotrophy): H
Procedure, shortened: as §1

[7] = tested on: Saccharomyces cerevisiae BY4741 SeMeCo community; experiment: z-score of subpopulation abundance vs DMSO median, subpopulation auxotrophic for LM; higher = larger share of this subpopulation than in DMSO controls; conditions: 10 µM; 24 h; SM minimal medium; subpopulation (auxotrophy): LM
Procedure, shortened: as §1

[8] = tested on: Saccharomyces cerevisiae BY4741 SeMeCo community; experiment: z-score of subpopulation abundance vs DMSO median, subpopulation auxotrophic for HM; higher = larger share of this subpopulation than in DMSO controls; conditions: 10 µM; 24 h; SM minimal medium; subpopulation (auxotrophy): HM
Procedure, shortened: as §1

[9] = tested on: Saccharomyces cerevisiae BY4741 SeMeCo community; experiment: z-score of subpopulation abundance vs DMSO median, subpopulation auxotrophic for HU; higher = larger share of this subpopulation than in DMSO controls; conditions: 10 µM; 24 h; SM minimal medium; subpopulation (auxotrophy): HU
Procedure, shortened: as §1

[10] = tested on: Saccharomyces cerevisiae BY4741 SeMeCo community; experiment: z-score of subpopulation abundance vs DMSO median, subpopulation auxotrophic for UM; higher = larger share of this subpopulation than in DMSO controls; conditions: 10 µM; 24 h; SM minimal medium; subpopulation (auxotrophy): UM
Procedure, shortened: as §1

[11] = tested on: Saccharomyces cerevisiae BY4741 SeMeCo community; experiment: z-score of subpopulation abundance vs DMSO median, subpopulation auxotrophic for HL; higher = larger share of this subpopulation than in DMSO controls; conditions: 10 µM; 24 h; SM minimal medium; subpopulation (auxotrophy): HL
Procedure, shortened: as §1

[12] = tested on: Saccharomyces cerevisiae BY4741 SeMeCo community; experiment: z-score of subpopulation abundance vs DMSO median, subpopulation auxotrophic for HLU; higher = larger share of this subpopulation than in DMSO controls; conditions: 10 µM; 24 h; SM minimal medium; subpopulation (auxotrophy): HLU
Procedure, shortened: as §1

[13] = tested on: Saccharomyces cerevisiae BY4741 SeMeCo community; experiment: z-score of subpopulation abundance vs DMSO median, subpopulation auxotrophic for HUM; higher = larger share of this subpopulation than in DMSO controls; conditions: 10 µM; 24 h; SM minimal medium; subpopulation (auxotrophy): HUM
Procedure, shortened: as §1

[14] = tested on: Saccharomyces cerevisiae BY4741 SeMeCo community; experiment: z-score of subpopulation abundance vs DMSO median, subpopulation auxotrophic for LUM; higher = larger share of this subpopulation than in DMSO controls; conditions: 10 µM; 24 h; SM minimal medium; subpopulation (auxotrophy): LUM
Procedure, shortened: as §1

[15] = tested on: Saccharomyces cerevisiae BY4741 SeMeCo community; experiment: z-score of subpopulation abundance vs DMSO median, subpopulation auxotrophic for HLUM; higher = larger share of this subpopulation than in DMSO controls; conditions: 10 µM; 24 h; SM minimal medium; subpopulation (auxotrophy): HLUM
Procedure, shortened: as §1

[16] = tested on: Saccharomyces cerevisiae BY4741 SeMeCo community; experiment: z-score of subpopulation abundance vs DMSO median, subpopulation auxotrophic for HLM; higher = larger share of this subpopulation than in DMSO controls; conditions: 10 µM; 24 h; SM minimal medium; subpopulation (auxotrophy): HLM
Procedure, shortened: as §1

[17] = tested on: Saccharomyces cerevisiae BY4741 SeMeCo community; experiment: z-score of subpopulation abundance vs DMSO median, subpopulation auxotrophic for LU; higher = larger share of this subpopulation than in DMSO controls; conditions: 10 µM; 24 h; SM minimal medium; subpopulation (auxotrophy): LU
Procedure, shortened: as §1

Compound | mean cell size [1] | z-score of prototroph abundance [2] | z-score of subpopulation abundance [3] | z-score of subpopulation abundance [4] | z-score of subpopulation abundance [5] | z-score of subpopulation abundance [6] | z-score of subpopulation abundance [7] | z-score of subpopulation abundance [8] | z-score of subpopulation abundance [9] | z-score of subpopulation abundance [10] | z-score of subpopulation abundance [11] | z-score of subpopulation abundance [12] | z-score of subpopulation abundance [13] | z-score of subpopulation abundance [14] | z-score of subpopulation abundance [15] | z-score of subpopulation abundance [16] | z-score of subpopulation abundance [17]
Cc1c(-c2ccc(O)cc2)n(Cc2ccc(OCCN3CCCCCC3)cc2)c2ccc(O)cc12 [Bazedoxifene Acetate] | 12.6 ± 0.073 | -0.23 | 0.99 | -0.2 | -0.25 | 0.29 | -0.35 | 0.8 | -1.12 | 0.36 | -0.12 | 0.21 | -0.26 | 0.65 | -0.3 |  | 
CC(C)[C@H]1CC[C@H](C(=O)N[C@H](Cc2ccccc2)C(=O)O)CC1 [Nateglinide] | 12.5 ± 0.12 | -0.85 | 1.18 | 0.26 | -0.59 | 0.66 | 0.32 | 0.65 |  | 0.38 | -0.02 | -0.32 | -0.11 | 1.15 | 0.69 |  | 
CO/N=C(/C(=O)N[C@@H]1C(=O)N2C(C(=O)OCOC(=O)C(C)(C)C)=C(C)CS[C@H]12)c1csc(N)n1 [Cefetamet pivoxil hydrochloride] | 12.46 ± 0.1 | -1.5 | 0.7 | 0.83 | 0.3 | 1.26 | 0.52 | 1.3 | 0.78 | 0.64 | 1.33 | 1.65 |  | 1.09 | 0.63 | 1.15 | 
CN1[C@@H]2CC[C@H]1C[C@@H](OC(c1ccccc1)c1ccccc1)C2 [Benztropine mesylate] | 12.38 ± 0.057 | 1.01 | -0.66 |  | -0.32 |  | 0.22 | -0.56 | -0.54 | -0.32 | 0.19 | -0.48 | -0.47 |  | -0.38 | -0.44 | 
CC1=C(C(=O)O)N2C(=O)[C@@H](NC(=O)[C@H](N)C3=CCC=CC3)[C@H]2SC1 [Cefradine] | 12.12 ± 0.02 | 0.86 | -0.36 | 0.14 | 0.07 | -0.04 | -0.58 | -0.73 | -0.92 | -0.6 |  | -0.16 | -0.79 | -0.81 | 0.1 |  | 
CCC(C)n1ncn(-c2ccc(N3CCN(c4ccc(OCC5COC(Cn6cncn6)(c6ccc(Cl)cc6Cl)O5)cc4)CC3)cc2)c1=O (stereo not drawn) [Itraconazole] | 11.93 ± 0.1 | -10.4 | 0.3 | 0.48 | -0.83 | 18.3 | 1.85 | 7.45 | 7.89 |  | 17.3 | 7.28 | 9.21 | 6.18 |  |  | 
Nc1c(CC(=O)O)cccc1C(=O)c1ccc(Br)cc1 [Bromfenac Sodium] | 12.5 ± 0.043 | -0.27 |  | -0.45 | 0.73 | -0.02 | -0.28 | -0.15 | 0.19 | 0.59 | -0.68 | -0.92 | 0.05 | 0.39 | 0.3 | -0.09 | -0.11
CC1=C(C(=O)O)N2C(=O)[C@@H](NC(=O)[C@H](N)c3ccc(O)cc3)[C@H]2SC1 [Cefadroxil hydrate] | 12.1 ± 0.2 | 0.8 | -0.99 |  | -0.62 | 0.01 |  | -0.79 |  | -0.45 | -0.19 | -0.42 | -0.39 | -0.5 | -0.33 |  | 
N[C@@H]1CN(c2c(F)cc3c(=O)c(C(=O)O)cn([C@@H]4C[C@@H]4F)c3c2Cl)CC12CC2 [Sitafloxacin Hydrate] | 12.2 ± 0.062 | -1.39 | 0.3 | 0.29 | 1.07 | 0.2 | 0.69 | 0.61 | 1.54 | 1.53 | 0.18 | 0.03 | 0.81 | 0.98 | -0.03 |  | 
Cc1cc(NS(=O)(=O)c2ccc(N)cc2)nc(C)n1 [sulfaisodimidine] | 12.1 ± 0.25 | -0.51 | 0.59 |  | 0.36 | -1.29 | 0.12 | 0.38 | 0.09 | 0.16 | -0.94 | 0.38 | -0.19 | 0.42 | 0.48 | -0.45 | 
C[C@H](NCc1ccc(OCc2cccc(F)c2)cc1)C(N)=O [Safinamide] | 12.47 ± 0.075 |  | 0.59 | -0.58 | 1.46 |  | 0.37 | 0.41 | 1.16 | 0.6 | 0.15 | 0.72 |  |  | 0.95 |  | 
CN1CCN(CCCN2c3ccccc3Sc3ccc(Cl)cc32)CC1 [Prochlorperazine dimaleate salt] |  | -0.98 | 0.75 | 0.41 | -0.36 | 1.05 | 0.75 | 1.58 |  | 0.65 | 0.69 | 0.49 | 1.51 | 1.88 |  | 0.12 | 
CO/N=C(\C(=O)N[C@@H]1C(=O)N2C(C(=O)O)=C(CSC(=O)c3ccco3)CS[C@H]12)c1csc(N)n1 [Ceftiofur] | 12.28 ± 0.045 | -0.44 | -0.46 | -0.31 | 0.57 | 0.28 |  | -0.13 |  | 0.79 | 0.39 | -0.05 | 0.28 | -0.02 | 0.07 |  | 
COC(=O)Nc1nc2cc([S+]([O-])c3ccccc3)ccc2[nH]1 (stereo not drawn) [Oxfendazole] | 12.59 ± 0.1 | 0.13 | 0.39 |  | 1.29 | 0.08 | -1.48 | -0.28 | 0.76 | 0.53 | 0 | -0.7 | 0.73 |  | -1.07 | -0.75 | 
